From PubChem
Shiga toxin inh – Shiga toxin inhibition. Vero cells, Shiga toxin protein synthesis inhibition reporter. inhibition, % at 38.7 µM. hit rate 9.2% among 290,000. AID 2315; in the data active = inhibition mostly above about 28%, no sharp cut-off; inactive = mostly below about 43%; note: 0% is about no effect
Pf growth 96h – P. falciparum growth inhibition at 96 hours; Potency, µM (top dose mostly 28.7 µM), inactives show top-dose activity change, negative = inhibition, hits mostly inhibitors; P. falciparum luciferase reporter growth, 96 h; hit rate 6.9% among 320,000; AID 504834; note: potency is the fitted concentration of half-maximal effect; % is set by controls: 0 for no effect and ±100 for the full control effect
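Infected RBCs, 2% Hct / 0.05% parasitemia final; luciferase-reporter P. falciparum; cpd 96 h, 37 C, 5% CO2; luciferase detection reagent; luminescence.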
HCV inh – HCV inhibition; Huh7.5.1 HCVcc-Cre infection, luciferase reporter, 44 h; Potency, µM (highest dose often 41.8 µM), inactives show top-dose activity change, negative = inhibition, most hits filed as inhibitors; hit rate 3.4% among 340,000; AID 651820; note: potency is the fitted concentration of half-maximal effect; % is set by controls: 0 for no effect and ±100 for the full control effect
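After 44 h co-culture of compound, cells and HCVcc-Cre (~0.5 moi), substrate is added for 15 min at room temperature and luciferase measured over 15 sec. Cells were seeded at 1,000/well and pre-cultured 4 h.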
AMA1-RON2 inh – AMA1-RON2 (P. falciparum) interaction inhibition. AlphaScreen AMA1-biotinylated RON2 peptide binding. Potency, µM (doses to about 58.2 µM), inactives show top-dose activity change, negative = inhibition, hits mostly inhibitors. hit rate 0.2% among 360,000. AID 720542;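 note: potency is the fitted concentration of half-maximal effect; 0% = vehicle wells and -100% = peptide control; nearly all actives have a fitted effect of over 45% in size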
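AMA1 (3D7) with his tag at 25 nM final met compounds first, then biotinylated RON2 peptide at 25 nM; detection used donor plus acceptor beads, 10 µg/mL apiece, read by AlphaScreen after 30 min at room temperature.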
Cycloheximide cs – affects cycloheximide protein synthesis inhibition readout, counter-screen. cell reporter, cycloheximide protein synthesis inhibition counterscreen. max response, %. hit rate 12% among 300,000. AID 2314; in the data active = max response mostly above about 13%, no sharp cut-off; inactive = mostly below about 14%; note: read at 38.3 µM for the half of the compounds with a filed dose; 0% is about no effect
Pf growth 48h – P. falciparum growth inhibition at 48 hours (one generation). AID 504832. hit rate 5.9% among 310,000. P. falciparum luciferase growth in erythrocytes, 48 h. Potency, µM (top dose mostly 28.7 µM), for the others: top-dose activity change, negative = inhibition, usual class: inhibitors; note: potency is the fitted concentration of half-maximal effect; % is set by controls: 0 for no effect and ±100 for the full control effect
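Growth was read as firefly luciferase luminescence after a 48 h, 37 C, 5% CO2 exposure of compounds to reporter-bearing P. falciparum cultures (0.1% parasitemia, 2% hematocrit final) in Albumax-supplemented RPMI 1640.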
* hit, by the source's call; ? = inconclusive; / = no result given; [ ] = dose if it differs, or a comment. The list is not random: actives were taken first. Their share in the collection is about 21%. Unless noted, calls come from the whole dose curve; as a rule, active = well fitted curve in the direction sought with a large enough effect; inconclusive = small, poorly fitted or top-dose-only effect, or another doubt; inactive = no such curve, though single readings can be large; an effect the other way counts as inactive or inconclusive.

SMILES	Shiga toxin inh	Pf growth 96h	HCV inh	AMA1-RON2 inh	Cycloheximide cs	Pf growth 48h
O=C(Nc1cccc(-n2cnnn2)c1)c1ccc(C(F)(F)F)cc1	/	?	?	-5.4%	/	?
O=C(O)CC(CC(=O)NCC(O)c1ccccc1)c1ccccc1 (stereo not drawn)	-6.5	30.4%	3.3%	-1.1%	-4.5	2.6%
C/C(=N\N=C1\NC(=O)C(CC(=O)Nc2ccccc2F)S1)C1CCCCC1 (stereo not drawn)	-2.4	46.3%	6.0%	65.9%	-3.4	?
Clc1ccc(CNCCCSc2ncccn2)cc1Cl	0.7	?	8.8%	7.8%	1.7	30.8%
COc1cccc(/C=N/NC(=O)NC23CC4CC(CC(C4)C2)C3)c1O	/	/	-27.8%	59.8%	/	/
CCOc1ccc(C(=O)CSc2nnc(N)s2)cc1	73.0*	-18.4%	11.2%	10.8%	29.6	55.9%
O=S(=O)(c1ccc(F)cc1)N1CCN(Cc2cc3c(cc2Br)OCCO3)CC1	/	?	-8.4%	3.4%	/	?
COc1ccc(CNC(=O)c2ccc(-c3c(C)noc3C)c3ccoc23)cc1OC	/	/	/	-10.0%	/	/
CCN(CC)C(=O)c1sc(NC(=O)c2ccc3c(c2)OCO3)c(C(N)=O)c1C	24.9	-2.3%	10.4%	-21.5%	42.3*	78.7%
Cc1ccc(C)c(OCC(O)CN2CCC(Cc3ccccc3)CC2)c1 (stereo not drawn)	-2.3	?	10.9%	-7.3%	-3.7	7.38µM*
CC(=O)c1ccc(N2CCN(C(=O)C3CCN(S(=O)(=O)c4cccs4)CC3)CC2)cc1	42.3	54.7%	-20.1%	12.5%	4.1	?
COc1ccc(N(CCC#N)C(=O)/C(C#N)=C\c2cccs2)cc1	40.8	-10.8%	3.0%	-4.0%	20.1*	8.4%
Cc1cc(C)cc(NC(=O)c2sc3nc(C)cc(C)c3c2N)c1	117.6*	-11.5%	-20.0%	13.4%	25.1*	90.7%
O=C(O)c1nc2ccccc2nc1C(=O)O	80.9*	?	22.2%	-20.1%	46.0*	100.3%
CCOC(=O)c1ccc(NC(=O)Nc2cc(C)on2)cc1	38.6*	/	?	3.3%	31.6*	?
Cc1c(NC(=O)Nc2ccc(F)cc2F)c(=O)n(-c2ccccc2)n1C	-12.3	15.2%	12.2%	6.1%	3.4	-3.0%
Cc1ccc(CNC(=O)c2ccc(CS(=O)(=O)c3ccccc3)o2)cc1	-8.7	4.65µM*	-27.9%	13.9%	-2.5	7.6%
Cn1nc(C(C)(C)C)cc1C(=O)NN1CCOCC1	-3.3	8.9%	-1.7%	7.5%	-2.3	13.0%
C[C@H]1CN([C@@H](C)CO)C(=O)CCCn2cc(nn2)CO[C@@H]1CN(C)C(=O)Nc1ccc2c(c1)OCO2	/	/	/	-5.1%	/	/
Cc1ccc2cc(CN(Cc3nnnn3Cc3ccco3)CC3CCCO3)c(=O)[nH]c2c1C (stereo not drawn)	0.0	-26.4%	-17.6%	-2.3%	-3.2	?
C/C(=N\NC(=O)c1ccco1)c1ccc(NC(=O)c2ccccc2)cc1	72.4*	13.1µM*	-15.4%	15.1%	35.5*	325.1%
CCCN(C(=O)c1c(CC)noc1C)c1c(N)n(Cc2ccccc2)c(=O)[nH]c1=O	/	-20.5%	7.8%	3.1%	/	1.9%
Cc1ccc2nc(-c3cccc(Br)c3)c(Cc3ccccn3)n2c1	/	/	/	28.7%	/	/
COc1ccc(OC)c(S(=O)(=O)N2CCN(c3c(C)cccc3C)CC2)c1	-1.3	4.65µM*	-5.6%	-7.2%	-1.7	?
Cc1cc(-c2nnnn2-c2ccc(C(F)(F)F)cc2)no1	22.1	43.8%	0.9%	3.5%	-1.6	54.0%
SMILES	Shiga toxin inh	Pf growth 96h	HCV inh	AMA1-RON2 inh	Cycloheximide cs	Pf growth 48h
CCN(C[C@H]1N[C@@](CC)(C(=O)OC)[C@H]2C(=O)N(Cc3ccccc3)C(=O)[C@@H]12)C(=O)c1ccccc1	/	/	4.3%[8.37 µM]	5.5%	/	/
CNc1cc(-c2ccc(CC#N)cc2)ncn1	/	/	/	2.1%	/	/
O=C(NC1CC1)C(=O)c1c[nH]c2ccccc12	99.9*	9.6%	9.6%	-10.1%	19.1*	18.8%
COC(=O)c1ccc(C(=O)N(C)C2CCCN(Cc3ccccc3F)C2)cc1 (stereo not drawn)	-6.7	0.0%	1.2%	-2.0%	-2.1	-13.3%
C/C(=N\NC(=O)c1ccco1)c1cc(Cl)sc1Cl	71.2*	43.6%	?	-3.3%	24.7*	38.7%
CCOC(=O)CNC(=O)CSc1nnc(Cn2c(=O)sc3ccccc32)n1C	11.0	3.8%	-12.6%	2.7%	17.6*	-6.6%
COc1ccc(/C=N/NC(N)=S)cc1	18.1	23.6%	?	33.3%	12.7*	23.0%
